This is part of a sample that, as a whole, favours compounds with a hit. Of some 83,000 tested, about 20% had one in any assay.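 In brief: 96-well plates, 48 h treatment, single concentration, percent growth endpoint.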 A number with no mark means an inactive call. Active and inactive are the calls of the source. How the source made its calls: active means growth percent below 10; inactive means the rest.

For this experiment, the system named is HL-60(TB) leukemia. Nature of the experiment: NCI-60 one-dose screen, 48 h (100 = growth as untreated, 0 = no growth, -100 = all killed). The following applies: 10 µM unless noted.
On to `O=C1Nc2ccc(F)cc2/C1=C/c1cccc(OCc2ccccn2)c1`, for which the growth was 7.92% (active).
`COc1ccc(-c2cc(-c3cc(OC)c(OC)c(OC)c3)[nH]c(=O)c2C#N)cc1`: the growth was 102%.
Consider `COc1sc(/C=N/NC(=O)c2[nH]c3ccc(Br)cc3c2-c2ccccc2)cc1Br`, for which the growth is -37.7% (active).
Take `COc1ccc(N=Nc2c(N)nn3c(-c4ccc(F)cc4)ccnc23)cc1`: the growth is 95.3%.
For the compound `O=c1[nH]c2ccccc2cc1CSc1ccc(Nc2nccc(-c3ccc4ccccc4c3)n2)cc1`, the growth is 92.5%.
Under `C/C(=N\N=C1/C(=O)Nc2ccc(Cl)cc21)c1ccc2c(c1)Nc1ccccc1S2` stands 8.43% (active).
Turning to `CCCCSc1nc(NCCc2c[nH]c3ccccc23)c(C#N)c(-c2ccc(F)cc2)n1`, the growth was 53.8%.

The values are drawn from PubChem BioAssay (NCI).
